Data on 16 compounds can be found in publication PMC5540273 (PLoS ONE, 2017).

Structures are written as SMILES. Several values for one entry are separate records, joined by “and”; a condition that tells them apart may be missing. Equal entries are not always repeated. Where two headings read alike, the source gives them in different places.

For assay [1], the system named is AKT3. To be noted: concentration: 1 μM, replicates: in singlicate, n = 1.
In assay [2] the test system is ALK. As to conditions: concentration: 1 μM, replicates: in singlicate; n = 1.
Assay [3] concerns T1, AMPK-alpha1.
T1 construct: gene PRKAA1
To be noted: concentration: 1 μM, replicates: in singlicate, n = 1.

Assay [4] relates to T2, AMPK-alpha2.
T2 construct: gene PRKAA2
As to conditions: concentration: 1 μM, replicates: in singlicate; n = 1.

The test system of assay [5] is ANKK1. To be noted: concentration: 1 μM, replicates: in singlicate, n = 1.
For assay [6], the system named is T3, ARK5.
T3 construct: gene NUAK1
To be noted: concentration: 1 μM, replicates: in singlicate, n = 1.

The subject of assay [7] is T4, ASK1.
T4 construct: gene MAP3K5
To be noted: concentration: 1 μM, replicates: in singlicate, n = 1.

For assay [8], the system named is T5, ASK2.
T5 construct: gene MAP3K6
To be noted: concentration: 1 μM, replicates: in singlicate, n = 1.

In assay [9] the test system is AURKA. To be noted: concentration: 1 μM, replicates: in singlicate, n = 1.
The subject of assay [10] is AURKB. To be noted: concentration: 1 μM, replicates: in singlicate, n = 1.
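Further: KINOMEscan kinase panel screen.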

For `COc1ccc(Nc2nccc(N3CCC(NC(=O)c4cccc(NC(C)=O)c4)C3)n2)cc1` (stereo not shown) [GSK1379732], the “%Inh” value in [1] amounted to 23%; in assay [2], 0%; in assay [3], 5%; in assay [4] it was 0%; in [5], 11%; in [6], 9%. For the same compound, the “%Inh” value in assay [7] is 0%; in assay [8] it was 1%; in [9], 16%; in [10] it was 1%.

Turning to `O=C(c1ccc(-c2cc(-c3c[nH]nc3-c3ccccn3)ccn2)cc1)N1CCCC1` [GW792479], the “%Inh” value was determined as 0% in assay [1]; 16% in assay [2]; 0% in [3]; 12% in assay [4]; 0% in assay [5]; 0% in assay [6]. Also, the “%Inh” value in [7] is given as 4%; in assay [8] it was 0%; in assay [9] it was 0%; in assay [10], 11%.

In the case of `CSc1ccc(NC2=C(c3ccccc3Cl)C(=O)NC2=O)cc1` [SB-342411], the “%Inh” value in [1] came out at 0%; in [2] it was 0%; in assay [3], 25%; in [4] it was 0%; in assay [5] it was 20%; in assay [6], 0%. Also, the “%Inh” value in assay [7] is on record as 0%; in assay [8], 0%; in [9] it was 21%; in [10], 2%.

Consider `CNc1nccc(-c2c(-c3ccc(F)cc3)ncn2CCCN2CCOCC2)n1` [SB-222516], for which the “%Inh” value in [1] stood at 14%; in assay [2], 12%; in assay [3] it was 0%; in [4], 9%; in [5] it was 39%; in assay [6] it was 0%. The “%Inh” value in assay [7] is reported as 9%; in assay [8], 12%; in assay [9], 0%; in assay [10], 11%.

Take `Cn1ccc2ncnc(Nc3ccc(Oc4cccc(Cl)c4)c(Cl)c3)c21`: the “%Inh” value is listed as 0% in [1]; 0% in [2]; 18% in assay [3]; 20% in assay [4]; 0% in assay [5]; 22% in [6]. In addition, the “%Inh” value is recorded as 0% in assay [7], 11% in assay [8], 0% in assay [9] and 33% in [10].

For the compound `N#Cc1ccc(Oc2ccc(Nc3ncnc4cc[nH]c34)cc2Cl)cc1`, the “%Inh” value in [1] was 0%; in assay [2], 0%; in assay [3] it was 17%; in assay [4], 15%; in [5] it was 28%; in assay [6] it was 10%. The “%Inh” value came out at 18% in assay [7], 0% in [8], 11% in assay [9] and 16% in [10].

Consider `Cn1ccc2ncnc(Oc3ccc(NC(=O)Nc4cccnc4)c(Cl)c3)c21`, for which the “%Inh” value in assay [1] was 0%; in [2] it was 0%; in assay [3], 4%; in [4] it was 9%; in assay [5], 0%; in [6] it was 3%. In addition, the “%Inh” value came to 5% in assay [7], 0% in [8], 18% in assay [9] and 47% in [10].

As to `O=C(Nc1ccccc1)Nc1ccc(Oc2ccc3nccn3n2)cc1`, the “%Inh” value in [1] was 10%; in [2], 0%; in [3] it was 25%; in assay [4], 0%; in assay [5], 0%; in [6], 0%. Further, the “%Inh” value is recorded as 8% in [7], 0% in [8], 0% in assay [9] and 68% in assay [10].

For `COC(=O)c1cccc(NC(=O)NCCNc2ccnc(Nc3ccc(F)cc3)n2)c1` [GSK1379883], the “%Inh” value in assay [1] is 0%; in assay [2], 32%; in assay [3], 0%; in [4], 18%; in assay [5], 1%; in assay [6], 0%. In addition, the “%Inh” value is given as 0% in assay [7], 0% in [8], 21% in assay [9] and 0% in assay [10].

In the case of `Fc1cccc(COc2ccc(Nc3ncnc4sc(-c5ccc[nH]5)cc34)cc2Cl)c1` [GW707818], the “%Inh” value was 0% in assay [1]; 0% in [2]; 10% in assay [3]; 36% in [4]; 12% in [5]; 6% in [6]. The “%Inh” value in assay [7] was 21%; in assay [8], 0%; in assay [9] it was 6%; in assay [10] it was 0%.

For the compound `CS(=O)(=O)CCNCc1nc(-c2ccc3ncnc(Nc4ccc(OCc5cccc(F)c5)c(Cl)c4)c3c2)cs1.Cl` [GW583340], the “%Inh” value in [1] came out at 0%; in [2] it was 0%; in assay [3] it was 0%; in assay [4], 0%; in assay [5], 0%; in [6], 11%. Also, the “%Inh” value in [7] is recorded as 11%; in assay [8] it was 0%; in assay [9], 5%; in [10], 0%.

For `Cl.O=S(=O)(c1cccc(F)c1)c1ccc(Nc2ncnc3cc(Br)sc23)cc1Cl` [GSK306886], the “%Inh” value was 0% in [1]; 14% in [2]; 0% in assay [3]; 0% in assay [4]; 3% in assay [5]; 10% in assay [6]. For the same compound, the “%Inh” value worked out at 8% in assay [7], 0% in assay [8], 30% in assay [9] and 0% in [10].

For `COc1ccc(NC(=O)c2ccc(-c3cc(-c4nnc(C)o4)ccc3C)cc2)cc1` [GW595885], the “%Inh” value in assay [1] was 0%; in [2] it was 36%; in assay [3], 0%; in assay [4] it was 14%; in assay [5], 0%; in [6], 0%. For the same compound, the “%Inh” value in [7] is recorded as 10%; in [8], 15%; in [9], 0%; in assay [10], 26%.

`Clc1cc(Nc2ncnc3cc[nH]c23)ccc1OCc1ccccn1`: the “%Inh” value in assay [1] is recorded as 5%; in assay [2] it was 0%; in assay [3], 20%; in assay [4], 0%; in assay [5], 20%; in [6] it was 0%. Besides, the “%Inh” value is given as 5% in [7], 0% in [8], 35% in assay [9] and 13% in [10].

Consider `COc1cc2c(Nc3cccc(NC(=O)c4ccccc4)c3)ncnc2cc1OCCCN1CCOCC1` [GSK223810], for which the “%Inh” value in [1] came out at 0%; in [2], 21%; in [3], 18%; in [4] it was 12%; in assay [5], 16%; in [6], 0%. The “%Inh” value in [7] amounted to 0%; in [8], 3%; in [9], 25%; in assay [10] it was 23%.

For `COc1ccc(-c2nc3n(c2-c2ccncc2)CCC3)cc1` [SKF-104493], the “%Inh” value was 19% and 0% in assay [1] (1 µM); 0% in assay [2]; 11% and 9% in [3] (1 µM); 0% in [4]; 0% and 16% in assay [5] (1 µM); 0% and 12% in [6] (1 µM). The “%Inh” value in [7] (1 µM) is 0% and 2%; in [8] (1 µM) it was 30% and 6%; in [9] (1 µM), 16% and 23%; in [10] (1 µM), 23% and 7%.
